Screening results deposited in PubChem BioAssay by National Center for Advancing Translational Sciences (NCATS).
PNC inhibitor: inhibitors of perinucleolar compartment assembly | PC3M PTB-GFP, PNC prevalence imaging, 16 h; hits give low values | activity change (PNC), negative = inhibition, % at 10 µM | actives 3.1% (n = 140,000) | AID 2417;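 active means readout at or below -70, meaning at least 70% loss of cells showing the perinucleolar compartment, a nuclear body marking cancer cells; inconclusive means readout between -30 and a set limit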;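 further: plate controls were DMSO wells for no effect and camptothecin positive control wells for full effect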
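Compounds are pinned in duplicate onto adhered PC3M cells stably expressing GFP-tagged PTB and incubated 16 h at 37 C. Cells are then fixed, nuclei stained with Hoechst, and PNC-positive cells counted.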
Luc counter: counter-screen: inhibitors of Kinase-Glo firefly luciferase. Q27757. Kinase-Glo luciferase, ATP luminescence, 8 min. Potency, µM (doses to about 38.3 µM), for inactives: at the highest dose activity change, negative = inhibition, usual class: inhibitors. actives 0.28% (n = 200,000); active means well fitted inhibition curve with a large enough effect; inconclusive means small, poorly fitted or top-dose-only effect; further: potency means the concentration at half of the fitted maximal effect; nearly all actives have a fitted effect of over 60% in size
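Compound is pinned into ATP-containing buffer (10 uM ATP, imidazole pH 7.2, 7 mM MgCl2). Kinase-Glo luciferase reagent is then added. Light output is recorded following an 8-min room-temperature incubation.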
Lamin A splicing: changes lamin A minigene splicing in HeLa cells; Potency, µM (highest dose often 46.1 µM), without a hit: at the top dose ratio change, negative = inhibition, hits mostly inhibitors; HeLa LMNA splicing GFP/RFP minigene ratio, 48 h; actives 0.01% (n = 200,000); AID 1487; active means well fitted inhibition curve with a large enough effect in the signal ratio, with a control signal flat, not every such curve was filed as active; inconclusive means small, poorly fitted or top-dose-only effect, or effect the other way, or a change in a side signal; the % refers to the signal ratio; further: potency means the concentration at half of the fitted maximal effect
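S3 HeLa stable clones carrying a lamin A-EGFP splicing minigene plus DsRed2 were seeded at 600 cells/well in Opti-MEM with 2% FBS, pin-dosed and incubated 48 h at 37°C. Acumen cytometry (488 nm) gave the GFP/RFP total-intensity ratio.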
HPGD block: inhibitors of human 15-hydroxyprostaglandin dehydrogenase (HPGD). purified HPGD, NADH fluorescence kinetic, PGE2 substrate. P15428. actives 4.3% (n = 150,000). Potency, µM, inactives show at the highest dose activity change, negative = inhibition, most hits filed as inhibitors; further: potency means the concentration at half of the fitted maximal effect
Target sequence (P15428 whole entry, looked up): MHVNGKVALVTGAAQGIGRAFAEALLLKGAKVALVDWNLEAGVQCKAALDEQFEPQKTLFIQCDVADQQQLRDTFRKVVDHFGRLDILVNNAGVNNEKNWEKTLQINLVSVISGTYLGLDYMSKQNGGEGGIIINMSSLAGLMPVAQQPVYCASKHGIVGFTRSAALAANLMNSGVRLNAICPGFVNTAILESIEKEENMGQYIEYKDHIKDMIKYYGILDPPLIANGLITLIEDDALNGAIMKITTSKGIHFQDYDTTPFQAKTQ
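20 nM HPGD preincubated 15 min at room temperature with compound in 50 mM Tris-HCl pH 8, 0.01% Tween 20. Started with 1 mM NAD+ and 30 uM prostaglandin E2; NADH fluorescence (360/450 nm) read 5 times over 30-s intervals, last minus first.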
ALDH1A1 inh: inhibitors of human aldehyde dehydrogenase 1A1. P00352. Purified ALDH1A1, NADH fluorescence, propionaldehyde substrate. Potency, µM (series often up to 75.3 µM), for inactives: top-dose activity, negative = inhibition, actives largely listed as inhibitors. actives 7.3% (n = 220,000). AID 1030;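 further: potency means the concentration at half of the fitted maximal effect; plate controls were no enzyme wells and a reference inhibitor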
An asterisk follows results filed as active; ? = inconclusive; · = no result given; [ ] = another dose, or the depositor's remark. Hits are enriched below; roughly 10% of the tested compounds scored in any of these assays. Unless noted, the call rests on the fitted dose curve; in most records, active means well fitted inhibition curve with a large enough effect (not every such curve was filed as active); inconclusive means small, poorly fitted or top-dose-only effect, or another doubt; inactive means no such curve, though single readings can be large or run the other way. Unless noted, on the % scale 0 is the no-effect control and ±100 the full control effect.

SMILES	PNC inhibitor	Luc counter	Lamin A splicing	HPGD block	ALDH1A1 inh
COc1ccc(Oc2ncc3nc(-c4cccc(C#N)c4)c(=O)n(C)c3n2)cc1	·	·	4%	·	1%
CC12C=C(/C=C/CCc3ccco3)C(C)(C1)C(CCc1ccco1)CC2=O (centres undefined)	·	·	·	·	4µM*
CCCCCCN1C=C/C(=C\C=C(C#N)C#N)c2ccccc21	?	?	0%	-3%	8%
CN(C)c1ncnc2ccc(-c3cccc(C#N)c3)cc12	·	·	?	·	32µM*
Cc1cccc(OCCNc2cc(N3CCN(C)CC3)ccc2[N+](=O)[O-])c1	8	1%	-14%	-23%	-9%
O=C1C2ON(c3ccccc3)C(c3cccnc3)C2C(=O)N1Cc1ccccc1 (centres undefined)	?	1%	0%	-12%	35µM*
Cc1ccc(C(=O)Oc2csc(=S)n2C(=O)c2ccc(C)cc2)cc1	?	1%	-4%	5µM*	3.5µM*
COc1ccccc1Nc1ccc([N+](=O)[O-])cc1N	9	0%	-7%	-11%	-8%
Clc1nnc(N/N=C/c2ccccc2)c2ccccc12	?	-20%	-14%	-13%	-9%
CCCc1[nH]nc2c1C(c1ccc(O)c(OC)c1)C(C#N)=C(N)O2 (centres undefined)	52	-4%	21%	-10%	?
CC(=O)C1=C(C)NC(SCC(=O)c2ccc(C)cc2)=C(C#N)C1c1ccco1 (centres undefined)	5	4%	-5%	28µM*	10µM*
CCCNC(=O)[C@H]1O[C@@H]1C(=O)N[C@H](C(=O)N1CCC[C@H]1C(=O)OC)[C@@H](C)CC	·	·	·	·	8%
Cc1cccc(NCCC#N)c1	-134*	-2%	-9%	-8%	-7%
O=C1CCCC=C1[C@H](O)c1ccc([N+](=O)[O-])cc1	·	·	·	·	-4%[13.5 µM]
Cc1cc(C)cc(OC2CCCCC2NS(=O)(=O)c2ccccc2)c1 (centres undefined)	?	1%	-7%	-15%	13µM*
N#CC1=C(N)n2c(s/c(=C\c3ccco3)c2=O)=C(C#N)C1c1ccco1 (centres undefined)	0	0%	-3%	-24%	22µM*
CCc1ccc(NC(=O)Cn2cnc3c(=O)n(C)c(=O)n(C)c32)cc1	·	0%	·	·	1%
COc1ccc(C(=O)C2CCCN(C(=O)CCc3ccccn3)C2)c(C)c1 (centres undefined)	·	4%	·	·	7%
O=C(Nc1cccc(Oc2ccc3c(c2)C(=O)NC3=O)c1)c1cccs1	15	-1%	4%	14µM*	2%
Cc1ccc(C(C)C)c(Oc2nnnn2-c2ccccc2)c1	?	0%	-1%	-3%	18µM*
O=C(NC(=S)Nc1ccc(Cc2ccncc2)cc1)c1ccc(F)cc1	·	-2%	2%[46 µM]	·	20µM*
CCCCSc1nnc(-c2ccccc2N)c(=O)[nH]1	?	-1%	1%	-10%	1.6µM*
Cn1c(N)c(C(=O)COC(=O)CCCc2c[nH]c3ccccc23)c(=O)n(C)c1=O	-80*	-3%	-2%	-8%	-5%
Cc1cc(=O)[nH]c(N=N/C(=N/Nc2ccc(O)cc2)c2ccccc2)n1	-4	7.9µM*	-6%	32µM*	14µM*
Cc1cc(S(=O)(=O)N2CCCC2)ccc1OCC(=O)NCc1ccco1	-18	3%	8%	?	10µM*
SMILES	PNC inhibitor	Luc counter	Lamin A splicing	HPGD block	ALDH1A1 inh
COc1ccccc1Nc1nc(C)cs1	?	-3%	3%	-16%	18µM*
Cc1ccc(NC(=O)CCNS(=O)(=O)c2cccc3nonc23)cc1Cl	·	3%	6%[46 µM]	·	?
C#CCCCO/N=C1/C[C@@H](O)[C@@H](O)[C@@H]2[C@@H]3C(=O)N(Cc4ccc5c(c4)OCO5)C(=O)[C@H]3CC[C@H]12	·	·	·	·	-6%[13.5 µM]
C[C@@H]1CCC[C@H](C)N1	·	-1%[17.1 µM]	-15%	-2%	12%[20.9 µM]
COc1cc([C@@H]2c3cc4c(cc3[C@@H](OC3OC5COC(C)OC5C(O)C3O)[C@H]3COC(=O)[C@H]23)OCO4)cc(OC)c1O (some centres undefined)	·	·	·	·	-1%
CCOC(=O)c1c(C)[nH]c(-c2csc(C)n2)c1C	·	1%	·	·	2%
COc1ccc(NC(=O)c2cc3c(=O)n(C)c4cc(Cl)ccc4c3s2)cc1Cl	·	·	2%[46 µM]	·	·
COc1ccc(-n2nnnc2-c2ccccc2)cc1	-83*	-2%	-15%	-11%	9%
CC(Cc1ccccc1)C(=O)NCC1CC1 (centres undefined)	·	-1%	·	-6%	3%
CC(C)(C)NC(=O)CCCSc1nc2ccccc2s1	·	-1%	?	·	-3%
Cc1ccc(OCC(=O)Nc2cccc(C)n2)c(C)c1	-25	-13%	1%	-8%	2%
CCCN1CCN(c2ncnc3c2nnn3Cc2ccccc2)CC1	4	-4%	-15%	25µM*	10µM*
O=C(COC(=O)c1ccc(S(=O)(=O)N2CCCC2)cc1)Nc1ccc(N2CCOCC2)cc1	·	2%	·	·	-11%
O=C(C1CCN(S(=O)(=O)N2CCCCC2)CC1)N1CCCCC1	26	-2%	5%	20µM*	?
Cc1nnc(NC(=O)CSc2ccc(-c3ccco3)nn2)s1	·	-4%	·	·	7.1µM*
O=C1CNC(=O)/C(=C/c2cccs2)N1	·	0%	·	·	-5%
O=C(O)c1cc(-c2ccncc2)nc2ccccc12	·	-4%[7.66 µM]	·	-8%	-11%[13.5 µM]
NC(N)=NCCC[C@H](NC(=O)CC1(CC(=O)N2CCN(C3c4ccccc4NC(=O)c4ccccc43)CC2)CCCC1)C(=O)NCCn1c(=O)n(-c2ccccc2)n(-c2ccccc2)c1=O (some centres undefined)	·	-3%	·	-5%	5%
CN/N=C(\Cc1nc2ccccc2[nH]1)c1ccc([N+](=O)[O-])cc1	·	-4%	·	·	20µM*
COc1ccc(CCNc2oc(Cc3cccc4ccccc34)nc2C#N)cc1OC	17	0%	?	-28%	7.1µM*
CCOC(=O)CCCN	·	-2%[7.66 µM]	·	-4%	-7%[13.5 µM]
O=C(NCc1ccccc1)c1ccco1	19	-1%	-1%	-17%	7%
CCOc1ccc(C(C)=O)cc1CSc1nnc(-c2cccs2)n1CC1CCCO1 (centres undefined)	-9	-2%	2%	-10%	8.9µM*
CCc1ccc(NC(=O)N(CCN2CCOCC2)Cc2ccc3c(c2)CCCN3CC)cc1	-24	8%	13%	?	?
CO[C@H]1COC(=O)C/C=C\[C@@H](C)[C@H](OC)COC(=O)[C@H]2CCCN2C(=O)C/C=C\[C@@H]1C	·	·	·	·	1%[13.5 µM]
COc1ccc(OC)c(CCNc2ncnc3onc(C)c23)c1	·	·	-2%[46 µM]	·	·
